The text below walks through data of PubChem BioAssay AID1508600 (Functional Genomics Laboratory (NCATS/FGL), 2020).

The whole screen tested about 53,000 sequences, of which about 3,700 (7%) were called active. The full list was thinned out, with actives kept by preference. Values without a mark were called inactive.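 Rule for the calls: active = gene knockdowns whose robust z-score for IL-1 alpha signal is at least 2 or at most -2, so actives lie on both sides; inactive = the rest.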

The nature of the assay: Components of the Cytosolic LPS Sensing Pathway: Gene Identification via Genome-wide siRNA Screen. Conditions: RAW264.7 macrophages, IL-1a HTRF, actives lie on both sides, screened at 100 nM (by protocol), cells primed 5 h with Pam3CSK4 first. The source says: Non-canonical inflammasome activation by cytosolic LPS is a critical component of the host response to Gram-negative bacterial infection, however we lack a comprehensive understanding of the cellular processes that control this pathway. Here we describe a genome-wide siRNA screen to identify genes regulating the mouse macrophage IL-1 alpha response to cytosolic LPS.
RAW264.7 cells were maintained in complete DMEM media, comprising DMEM with 4.5 g/L glucose, 10% FBS (Gemini Bio-Products, West Sacramento, CA), 2 mM Glutamine (Lonza) and 20 mM HEPES (Lonza), hereafter complete DMEM.
The RNAi screen was conducted in 384-well format using the Ambion Silencer Mouse Genome siRNA Library (#4391425), which consists of three unique, nonoverlapping, nonpooled siRNAs for each of 17,000 gene targets. siRNA reagents ([…]) were stamped into 384-well white flat-bottom microplates (Corning, 3570) using a Velocity11 VPrep liquid handling system (Agilent) integrated into a BioCel robotic platform (Agilent) in columns 1-22, leaving columns 23-24 empty for negative (Ambion, Negative control #1) and positive (mouse Casp4) controls, respectively. The median value of each plate's negative control column was used to normalize sample wells, and the positive control was used to assess transfection efficiency and assay performance.
Lipofectamine RNAiMAX Transfection Reagent ([…]; Invitrogen) was added in […] serum-free, antibiotic-free media to plate wells using a Thermo Scientific Matrix WellMate and Microplate Stacker. Plates were incubated for 45 min at room temperature to allow for the sufficient formation of siRNA-lipid complexes. Cells were seeded at a density of 1x10^4 cells per well in 20 microL media containing 20% (vol/vol) FBS without antibiotics. The final concentration of siRNA in each well was 100 nM. Cells were cultured for 48h at 37 degrees C in 5% CO2 before addition of […] of TLR ligand Pam3CSK4 for 5 hours. The medium was then removed, replaced with […] growth media and cell were transfected with […] of LipidA and TransIT-TKO (Mirus) for 24 hour. At the end of the LipidA treatment, […] of supernatant was transferred to a 384 Greiner Bio-one non-binding low volume plate and […] of IL-1a HTRF reagent (Cisbio, 62MIL1APEH) was added and incubated at room temperature overnight. The plates were read on an EnVision plate reader (PerkinElmer). Cell viability was measured by adding 20ul Cell Titer Glo to the original plate and running a luminescence read on the EnVision. The quantified IL-1a signal for each siRNA gene-targeted well was divided by the median of the negative control wells and multiplied by 100 to achieve a negative control normalized value for each well/siRNA. This normalized value was then used to generate a robust z-score by first taking the log of each value and then by subtracting the median and dividing by the […].
On the technique in general: Time-resolved FRET reads energy transfer from a long-lived donor to a nearby acceptor.
As for GCACACUACAACGUAUCACTT against Stpg2, the z-score was 1.31. As for CGGUCUUCCCGUGGUUCAATT against Gm5114, the z-score was -0.992. Take GGAAAAAAGCCUCAUCGGATT against Wdr63: the z-score was 0.676. Next, GGAACCACACAUGUGUUAATT against Grik2: -0.281; GGAAUGUUACAUUUCAGUUTT against Adam1a: 2.15 (active); “GGAAAAACUCUUCUUCACGTT against Nphs1”: -0.0272. Next, GCUAAACACGCUGAAUAUUTT against Phf10: 0.107; GGUACGAAGUCAAAGUGAATT against Dnmt3l: 0.0494; GGAAACUGUUGAAUCUUGUTT against Smad5: 1.42.

As for GGAAAUGUCAUGACCUUGATT against Tnfaip6, the z-score was -1.89. Turning to GGAGACUCCUUACGGCAAATT against Bnip1, the z-score was 0.227. The figure for CGAUUGCUAAGGUGUUUGATT against Sfmbt1 is -0.45. Turning to GCUCCUGAACUAAUACAAGTT against Melk, the z-score was 5 (active).

As for GCUAUGAAAGAGGGAAGCUTT against Cyp2c54, the z-score was 0.164. On to GGAGGAGUAUGAAGAGCUGTT against Poc5, for which the z-score is -0.0911. Regarding GCUUCCUAGAUCAUGACUGTT against Ube2g2, the z-score was -0.318. On to GGAGUUUGGAACUUCCAACTT against Tcf21, for which the z-score was 2.79 (active).

As for GGACUAUGCCAAUGUCAGATT against Zfp763, the z-score is 0.0585. As to GGCCAUUACCCAUGAGACUTT against Cd63, the z-score is 0.997. Take GGAAAAACGUGGUGAACUATT against Zeb2: the z-score was 0.7. The figure for GCACUGAAGCCUAGCUGUUTT against BC051142 is 1.41.

For GCACAUCGAAAAUGCCCUGTT against Cpt1c, the z-score was -0.154. Next, CGUAAACACUCCUAACUUUTT against Hif1a: -0.543; GGGACCAGAUGAAGAAGGATT against Coq4: 0.267. Next, GUCUAUCUUCAGCACAAACTT against Klrc3: 2.12 (active); GCGAUCAGCAAGCUAAGCCTT against Mettl2: 0.117; GGUGGUGAAGCUAAAGCAGTT against Prkaca: -1.58. The figure for CCUGUAAUGAGUAUGACAUTT against Commd10 is 0.397; for GGAGUUUUCAUGCCUACAATT against Odam it is 2.58 (active).

Consider GCUGGACACGGAAGGUAUATT against Igsf8, for which the z-score is -0.595. The figure for GGAACACUCUGAAUUCAUUTT against Cxcl15 is 0.0905. Next, GACGAAUAUCAUCUCACACTT against Olfr875: 0.901. Regarding GGGCCAAUAGGAGUUCUUUTT against Tcf20, the z-score was 0.285. The figure for GGAUAAUGGUUUAAAACUCTT against Bmt2 is -1.34; for GGGAAGUUAUAAUGGAAGUTT against Rps15a it is 2.46 (active). Turning to GGUAAUACCACCUCACCUUTT against Fam214b, the z-score was -0.0713.

Turning to GGGAUGAUUCAAUGGAUAATT against Tbx22, the z-score was 0.789.

Turning to GCGGUUUCGAACAAUCACGTT against Rab8a, the z-score is -2.4 (active). On to GCUUAUUGAACUAUUGUUGTT against Trpc4, for which the z-score was 3.72 (active). As to GGAACAAAGACAUGUAUCATT against Zgpat, the z-score was -0.931. The figure for GGAAUACAUCGAGUAUCUCTT against Xab2 is -1.43.

As for CCACCAUCGGUUGUUAGUUTT against Actg1, the z-score was 1.81. Next, “GGGCCUGAUUUGUCCUCACTT against Sytl1”: -1.57.

Consider GGUACAUUUUAUACUGGAGTT against Zfp277, for which the z-score is 0.163.

On to GGAUCAAUGGUGUCUUUGUTT against Pdzk1, for which the z-score was -2.2 (active). The figure for “GCACAACCAAUUACGUGGCTT against Gpnmb” is -0.149; for GGCACACAGUUUUGUACAUTT against Nfat5 it is 2.25 (active).

With GGUAUAAUUGGAAUUGUGATT against Morc1, the z-score was -0.658. The figure for GCUGGUAACAGAAUUUCUUTT against Aox2 is 0.515; for GGUUCUAGAUGCUAAUAAGTT against Ciao3 it is -0.381; for UGCAUGGACUUACGAAAGATT against Tas2r115 it is 0.454. The figure for GAUCAACCUGAGCUCCAGUTT against Olfr25 is 2 (active). CGACAAUGCCAUCGAUUCGTT against Sdc3: the z-score was 0.0399.

As for GGAAUACGACAGAACUCCATT against Extl1, the z-score is 0.218. Regarding GGCUUCAAAGCAUGACCAGTT against Ccr1, the z-score is -0.528.

Take CCAUGUUCAGAAGAGAAUATT against Igsf11: the z-score was -1.69.

On to GCGAUAUGACAGACUCUUCTT against Csrnp1, for which the z-score is 1.79.

Regarding AUGCUUUGAUCAGUAUGAATT against Vmn1r188, the z-score is -2.38 (active). The figure for GGUCGGCCAAUUACAAUGUTT against Eml4 is 2.16 (active); for GGAUUUCAAACACGUCUUUTT against Asic5 it is 0.222. For the sequence GGUGUACGAGAUCCAGGACTT against Eif3l, the z-score is -0.699. The figure for GGCAAAAUGAUCUGCUUUCTT against Trim69 is -0.125.

GCCAGUAGUAGUAGAAUAATT against Gm4841: the z-score is 0.997.

In the case of GUCCCAGUACUUCUUGUUUTT against Vmn1r27, the z-score was 0.675. The figure for CCUGAUGUAACUAUAAACATT against Adam32 is -0.107; for GCGCAUCGAAAAAUGGAUUTT against Rgl3 it is 0.236; for GGCUGAGGUUCGAGUGUAUTT against Rps6ka4 it is 3.51 (active). Next, GGAGGAAAUAUGUUAACUATT against Atp6ap2: 1.22; GCCACCUCCUACCAAAUGUTT against Sprr4: -1.
